This is a sample that favours compounds with a hit; in the whole collection about 1.1% have one here.
IP6K1 inhibitor: Primary qHTS assay for small molecule inhibitors of Inositol hexaphosphate kinase 1 (IP6K1) | activity change, % (series mostly up to about 58 µM) | 140,000 tested, 0.81% active | IP6K1 kinase, ADP-Glo luminescence, 2 h; hits give low values | Inositol hexakisphosphate kinase 1 (Homo sapiens), Q92551; in the data active = activity change below about -25%
Target sequence (Q92551 whole entry, looked up): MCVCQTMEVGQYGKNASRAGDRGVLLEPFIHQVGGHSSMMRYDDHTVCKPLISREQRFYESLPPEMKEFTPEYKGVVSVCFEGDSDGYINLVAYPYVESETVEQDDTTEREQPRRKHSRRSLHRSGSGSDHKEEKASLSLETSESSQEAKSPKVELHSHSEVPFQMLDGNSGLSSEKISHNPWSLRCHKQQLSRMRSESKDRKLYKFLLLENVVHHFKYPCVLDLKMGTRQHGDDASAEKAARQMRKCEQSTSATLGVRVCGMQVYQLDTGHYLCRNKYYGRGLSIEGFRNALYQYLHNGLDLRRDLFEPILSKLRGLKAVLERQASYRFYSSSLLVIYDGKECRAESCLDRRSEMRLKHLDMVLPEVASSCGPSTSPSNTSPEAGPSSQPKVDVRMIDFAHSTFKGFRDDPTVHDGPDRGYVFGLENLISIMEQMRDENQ
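ADP-Glo luminescence measures ADP made by human IP6K1 during a 2 h RT reaction with ATP/IP6 (mix at 1.3 mM/130 uM); top library doses 57.5 and 19.1 uM final.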
HEK293 viab: GF-AFC viability counterscreen for inhibitors of alpha-synuclein gene (SNCA) expression | 150,000 tested, 0.12% active | Potency, µM (top dose mostly 57.1 µM), actives largely listed as cytotoxic | AID 1671193, 2021 | HEK-293-SNCA-luc viability, GF-AFC fluorescence, 24 h; note: nearly all actives have a fitted effect of over 30% in size
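Cytotoxicity counterscreen: after 24 h compound treatment of genome-edited SNCA-luciferase HEK-293 cells, live-cell protease substrate GF-AFC read by fluorescence after 30 min; activity scaled between DMSO (0%) and medium-only (-100%), curves Hill-fitted.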
GPT2 inhibitor: Primary qHTS assay for inhibitors of Glutamate pyruvate transaminase 2 (GPT2); Alanine aminotransferase 2 (Homo sapiens), Q8TD30; Recombinant GPT2, coupled pyruvate oxidase/HRP Amplex Red fluorescence; Potency, µM (doses to about 57.7 µM), hits mostly inhibitors; 100,000 tested, 0.25% active; AID 1671188, 2021; note: nearly all actives have a fitted effect of over 60% in size
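Inhibition is scored from Amplex Red fluorescence generated when pyruvate oxidase and HRP act on pyruvate released by GPT2. Reactions contain 10ng/uL enzyme, 250uM a-KG and 2mM L-alanine and run 30 min at room temperature.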
SNCA expr inhib: Primary qHTS assay for inhibitors of alpha-synuclein gene (SNCA) expression | HEK-293 SNCA-luciferase knock-in, luminescence, 24 h | Potency, µM (highest dose often 57.2 µM), usual class: inhibitors | 140,000 tested, 0.17% active; note: nearly all actives have a fitted effect of over 45% in size
IP6K1 inh cnf: Confirmatory qHTS assay for small molecule inhibitors of Inositol hexaphosphate kinase 1 (IP6K1) | shares compounds with IP6K1 inhibitor | recombinant IP6K1 kinase, ADP-Glo luminescence, 2 h | Potency, µM (top dose mostly 49 µM), hits mostly inhibitors | 1,200 tested, 13% active | AID 1645852, 2021; note: nearly all actives have a fitted effect of over 65% in size
Hits are given with their value; i = inactive; ? = inconclusive; nt = no result shown; [ ] = dose if it differs, or a comment. Unless noted, calls come from the whole dose curve; as a rule, active = well fitted curve in the direction sought with a large enough effect; inconclusive = small, poorly fitted or top-dose-only effect, or another doubt; inactive = no such curve, though single readings can be large; an effect the other way counts as inactive or inconclusive.

SMILES	IP6K1 inhibitor	HEK293 viab	GPT2 inhibitor	SNCA expr inhib	IP6K1 inh cnf
O=C(Nc1ccccc1F)c1ccc(-c2ccccc2)s1	-29.6	i	nt	i	i
Cc1nn(C)c(C)c1S(=O)(=O)NCC(=O)N1CCCCCNC(=O)CC1c1ccccc1 (stereo unspecified)	i	i	i	i	nt
Cc1ccc(-c2nnn3c2nc(N2CCC(C)CC2)c2ccccc23)cc1	-28.9	i	nt	i	i
Cc1noc(C)c1C(=O)N1CCC2(CCCN(c3ccccn3)C2)CC1	nt	i	nt	i	nt
CCCc1nnc(C[C@@H]2C[C@@H](C(C)C)[C@H](CNCc3cccnc3)C=C2C)o1	i	i	i	?	nt
Cn1cc(-c2cc(=O)c3ccnc(Nc4ccc5[nH]ccc5c4)c3o2)cn1	-37.9	i	i	i	?
CC[C@H](CC#N)OC(=O)N[C@@H](C)c1cccc(NC(=O)Nc2ccc(-c3cnco3)c(OC)c2)c1	-38.8	?	i	?	?
COc1ccc(OC)c(NC(=O)CN2C(=O)c3ccccc3Sc3ccc(C(=O)N4CCCC4)cc32)c1	i	i	nt	i	nt
CCOc1ccccc1N1CC(c2nc3ccccc3n2CCCOc2ccc(OC)cc2)CC1=O (stereo unspecified)	-27.4	i	nt	i	i
Cc1nc(-c2ccc(C)c(S(=O)(=O)N3CCC(C(=O)Nc4ccc(Cl)cc4)CC3)c2)no1	-25.9	i	nt	?	i
O=C(NCc1ccc(Cl)cc1)c1nc2sccn2c1-c1ccccc1	i	i	i	i	nt
COc1cccc(N2CCN(S(=O)(=O)c3ccc(-c4cnc(C5CC5)o4)cc3)CC2)c1	-34.7	i	nt	i	?
NC(=O)Cc1c[nH]c2ncc(-c3ccccc3Oc3ccccc3)cc12	i	i	i	?	nt
O=[S+]1([O-])NC2(CCCN(Cc3ccc(C(F)(F)F)cc3)C2)CNc2ccccc21 (stereo unspecified)	i	i	i	i	nt
CC(NC(=O)c1csc(N2CCN(c3ccccc3F)CC2)n1)c1ccccc1 (stereo unspecified)	i	i	i	i	nt
CC(C)(C)OC(=O)N1CCC(c2c(C(=O)NCc3ccccc3)cnn2-c2ccc(F)cc2)CC1	i	i	nt	i	nt
CCOc1ccc(-c2cc(C(=O)Oc3ccc(C#N)cc3)no2)cc1	-27.1	i	nt	i	?
CC(=O)c1ccc(N2CCN(S(=O)(=O)c3cc(-c4noc(C)n4)ccc3C)CC2)cc1	i	i	nt	i	nt
N#Cc1ccc(OC(=O)c2cc(-c3ccc(Cl)cc3)on2)cc1	i	i	nt	i	nt
CCCCOc1ccccc1C1CC(=O)Nc2cc(OC)c(OC)cc21 (stereo unspecified)	i	i	nt	i	nt
COc1cccc(CN(Cc2ccco2)c2cnc(S(C)(=O)=O)nc2C(=O)Nc2cccc(Cl)c2C)c1	-28	i	nt	i	i
CC(=O)c1cccc(NC(=O)Nc2nnc(N3CCCC3)s2)c1	-38.1	i	nt	i	i
Cc1ccc([C@@H]2CN(C(=O)c3nc(C)oc3C)C[C@H]2NC(=O)C2CC2)cc1	i	i	i[11.5 µM]	i	nt
O=C(c1ccccc1)N1CCCN(c2ccnc3ccnn23)CC1	-26	i	i	i	i
O=C1c2cnc(-c3ccccc3)nc2OCCN1c1cccc(C(F)(F)F)c1	i	i	i	i	nt
SMILES	IP6K1 inhibitor	HEK293 viab	GPT2 inhibitor	SNCA expr inhib	IP6K1 inh cnf
CN1CCC(Nc2ncc3ncnc(Nc4ccc(F)c(Cl)c4)c3n2)CC1	i	i	i	i	nt
Cc1cc(=O)[nH]c2nnc(SCC(=O)Nc3ccc(OC(F)(F)F)cc3)n12	-25.2	i	nt	i	i
COc1ccc(Nc2nc(-c3c(C)noc3C)cc3cc(CN(C)C)oc23)cn1	i	?	i	i	nt
COc1cccc(NC(=O)C2CCN(S(=O)(=O)c3cc(-c4noc(C)n4)ccc3C)CC2)c1	-36.4	i	nt	i	i
CN1CCC[C@@H]1c1cccnc1	-31	i	i	i	i
Cc1cccc(Cn2cc(S(=O)(=O)c3ccc(Cl)cc3)c(=O)c3cc4c(cc32)OCO4)c1	i	i	nt	i	nt
CC1=NOC2(CCN(Cc3ccc(C#N)cc3)C2)C1 (stereo unspecified)	i	i	i	i	nt
